# From PubChem BioAssay AID2557 (NMMLSC, 2010)
# Hit rate of the full screen: of about 330,000 compounds, about 650 (0.2%) were called active. No stated cut-off is given here; in the data, active means inhibition above about 50%; inactive means the rest. Shown is part of a subset that was picked to be rich in actives.
# Target: Integrin alpha-4 (Homo sapiens) (UniProt P13612)
# Assay: VLA-4 integrin binding inhibitors – MLPCN library, flow cytometry, VLA-4 expressing cells, VLA-4 allosteric modulator project, primary screen (AID 2557)
# Details: ligand binding flow cytometry, hits give high values, about 7 µM as worked out from the volumes in the protocol
# Integrin alpha-4 (Homo sapiens), sequence (P13612 whole entry, looked up): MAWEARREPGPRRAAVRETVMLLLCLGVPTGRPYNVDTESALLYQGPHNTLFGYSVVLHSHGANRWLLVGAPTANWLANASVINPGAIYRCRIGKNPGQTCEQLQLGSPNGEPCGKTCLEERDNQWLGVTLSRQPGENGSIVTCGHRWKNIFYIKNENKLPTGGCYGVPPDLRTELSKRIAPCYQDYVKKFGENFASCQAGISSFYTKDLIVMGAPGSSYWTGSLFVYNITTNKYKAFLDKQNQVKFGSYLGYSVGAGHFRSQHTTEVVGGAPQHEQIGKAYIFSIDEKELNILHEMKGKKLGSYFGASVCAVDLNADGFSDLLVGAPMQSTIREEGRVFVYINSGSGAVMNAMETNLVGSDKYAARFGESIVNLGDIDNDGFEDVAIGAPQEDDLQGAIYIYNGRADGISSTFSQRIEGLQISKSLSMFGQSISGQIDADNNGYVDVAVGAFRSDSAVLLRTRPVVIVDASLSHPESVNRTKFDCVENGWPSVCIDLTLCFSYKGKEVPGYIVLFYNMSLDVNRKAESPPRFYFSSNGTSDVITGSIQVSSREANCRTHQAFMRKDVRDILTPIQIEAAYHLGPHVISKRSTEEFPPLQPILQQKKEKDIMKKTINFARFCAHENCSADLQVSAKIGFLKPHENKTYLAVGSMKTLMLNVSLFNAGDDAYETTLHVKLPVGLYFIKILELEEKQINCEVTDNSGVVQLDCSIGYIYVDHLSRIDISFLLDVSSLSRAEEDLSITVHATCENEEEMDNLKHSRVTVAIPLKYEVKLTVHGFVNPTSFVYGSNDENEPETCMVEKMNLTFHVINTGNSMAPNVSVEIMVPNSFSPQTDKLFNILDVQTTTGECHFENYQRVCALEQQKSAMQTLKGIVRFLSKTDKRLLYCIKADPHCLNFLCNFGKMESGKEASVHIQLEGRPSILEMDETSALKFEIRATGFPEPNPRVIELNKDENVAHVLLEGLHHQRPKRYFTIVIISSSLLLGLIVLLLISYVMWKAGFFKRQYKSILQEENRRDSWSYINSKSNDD
row,Structure (SMILES),inhibition
1,Cc1ccc(NC(=O)OCCNC(=O)c2ccncc2)cc1,-1.13% (inactive)
2,O=C(NN1C(=O)C2C3C=CC(C4CC34)C2C1=O)c1ccc(Cl)cc1 (stereo not given),0.6% (inactive)
3,CC1=C(C/C=C(\C)CCCC(C)CCCC(C)CCCC(C)C)C(=O)c2ccccc2C1=O (stereo not given),-3.08% (inactive)
4,Cc1cccc(NC(=O)NC2(C)CCS(=O)(=O)C2)c1 (stereo not given),7.4% (inactive)
5,CCOC(=O)c1sc(NC(=O)CSc2nc(O)c(Cc3ccccc3)c(=O)[nH]2)nc1C,2.73% (inactive)
6,COc1ccc(NC(=O)NC2CC3CCCC(C2)N3Cc2ccccc2)cc1 (stereo not given),6.26% (inactive)
7,COc1ccc(Nc2cc(Sc3ccc(OC)cc3)ncn2)cc1,4.33% (inactive)
8,Cn1c(=NC(=O)c2ccc3c(c2)OCCO3)sc2cc(S(C)(=O)=O)ccc21,4.69% (inactive)
9,Brc1cc(Br)c(Oc2cc(Br)c(Br)cc2Br)cc1Br,11.2% (inactive)
10,O=C(CN1CCC(NC(=O)Nc2ccccc2)CC1)Nc1cccc([N+](=O)[O-])c1,50.6% (active)
11,O=C(COc1ccccc1F)NNC(=O)c1ccc(N2CCCCC2)c([N+](=O)[O-])c1,19.2% (inactive)
12,O=C(O)CSCC(=O)Nc1ccc(C(F)(F)F)cc1,4.49% (inactive)
13,O=C(Nc1ccccc1Cl)NC1(C(=O)N2CCOCC2)CCCCC1,10.7% (inactive)
14,Cc1nc(NC(=O)C2CCCCC2)sc1C,3.52% (inactive)
15,COCCCn1c(-c2cccs2)nc2nc3ccccc3nc21,-3.42% (inactive)
16,CSc1nc(-c2ccco2)nn1C(=O)CCc1ccccc1,54% (active)
17,CCn1c(/C=N/NC(=O)c2ccc(OC)cc2)nc2ccccc21,-11% (inactive)
18,CC(C)C[C@@H](CO)N1CCN(Cc2ccc(O)cc2)CCC1=O,25.2% (inactive)
19,CCOC(=O)Nc1ccc(NC(=O)OCC)cc1,10.4% (inactive)
20,CCc1ccc(NC(=O)Cn2nc(C)c([N+](=O)[O-])c2C)cc1,-5.52% (inactive)
21,COCCOC(=O)C1=C(C)NC(=O)NC1c1ccc(Cl)cc1 (stereo not given),0.04% (inactive)
22,CN1CCN(C(=O)Cn2c(C(F)(F)F)nc3ccccc32)CC1,5.72% (inactive)
23,COCCOC(=O)C1=C(C)Nc2nc(C)nn2C1c1ccccc1 (stereo not given),76% (active)

row,Structure (SMILES),inhibition
1,COc1ccccc1NC(=O)c1cc(Cl)nnc1Cl,50.6% (active)
2,CC1=C(C(N)=O)C(c2ccc(F)cc2)n2nc(CCCO)nc2N1 (stereo not given),-3.48% (inactive)
3,CCOC(=O)c1ccc(NC(=O)c2ccc(NC(=O)C3CCCO3)cc2)cc1 (stereo not given),6.76% (inactive)
4,CC1O[C@@H](OC2C(O)C(C)O[C@H](OC(=O)[C@]34CCC(C)(C)C[C@H]3C3=CCC5[C@@]6(C)CC(O)C(O[C@@H]7OC(CO)C(O)[C@@H](O)[C@@H]7O)[C@@](C)(C(=O)O)C6CC[C@@]5(C)[C@]3(CO)CC4)C2O[C@H]2OC(C)[C@@H](O[C@@H]3OCC(O[C@@H]4OC(CO)C(O)[C@H](O)C4O)[C@@H](O)[C@@H]3O)[C@H](O)C2O)C(O)C(O)C1O (stereo not given in full),-0.38% (inactive)
5,CCOCCCN(C(=O)Cn1nnc(-c2ccc(OC)c(OC)c2)n1)C(CC)C(=O)NC1CCCC1 (stereo not given),4.18% (inactive)
6,Cc1cc(C(=O)OCC(=O)Nc2ccccc2Cl)c(C)o1,-2.15% (inactive)
7,CC(=O)NC12CC3CC(C1)CC(C(=O)N1CCN(S(=O)(=O)c4cccs4)CC1)(C3)C2,49.5% (active)
8,CN(C(=O)COC(=O)Cn1cnc2c1c(=O)n(C)c(=O)n2C)C1(C#N)CCCCC1,0% (inactive)
9,CCC(C)(C)NC(=O)C(c1cccc(OC)c1OC)N(CC(C)C)C(=O)CCC(=O)Nc1cc(C)on1 (stereo not given),1.27% (inactive)
10,O=C(O)CC(Cc1ccccc1)C(=O)Nc1ccc([N+](=O)[O-])cc1 (stereo not given),-9.76% (inactive)
11,Cc1cccc2nc(CSc3nc4[nH]ncc4c(=O)n3-c3cccc(Cl)c3)cc(=O)n12,0.93% (inactive)
12,COc1ccc(OCC(=O)NNC(=O)C2CCC2)cc1,13.2% (inactive)
13,O=C(CN1C(=O)NC2(CCCCC2)C1=O)NCCc1c[nH]c2ccccc12,4.17% (inactive)
14,Cc1ccc(C)c(N2CCN(C(=O)CCc3nc4ccccc4[nH]3)CC2)c1,8.4% (inactive)
15,O=C(c1cccnc1)N1CCN(S(=O)(=O)c2cccs2)CC1,0.7% (inactive)
16,Cc1cc(C(=O)NNC(=S)NC(C)c2ccccc2)cs1 (stereo not given),6.13% (inactive)
17,COc1cccc(NC(=O)Nc2nnc(N3CCCCC3C)s2)c1 (stereo not given),-3.47% (inactive)
18,Cc1c(C=O)c2ccccn2c1C(=O)c1ccncc1,11.9% (inactive)
19,CC(=O)N1CCc2cc(S(=O)(=O)NC3CCCCC3)ccc21,-5.2% (inactive)
20,O=C(COc1ccc(S(=O)(=O)NCCc2ccccc2)cc1)N1CCCC1,3.9% (inactive)
21,COCC1CCCN(Cc2nc(-c3ccc4c(c3)OCO4)no2)C1 (stereo not given),9.31% (inactive)
22,COc1nc(OC)nc(N(C)CCO)n1,12.5% (inactive)
23,CCCC[C@@H]1CN=C(N)N1CCc1cc(C(F)(F)F)cc(C(F)(F)F)c1,8.42% (inactive)

row,Structure (SMILES),inhibition
1,CCc1c(O)nc(SCC(=O)Nc2ccccc2)n(C(C)CC)c1=O (stereo not given),9.62% (inactive)
2,Cc1ccc(-c2cc(N)on2)cc1,19.5% (inactive)
3,Cc1cc(C(=O)OC(C)C(=O)Nc2cccc(S(=O)(=O)N3CCOCC3)c2)c(C)o1 (stereo not given),5.58% (inactive)
4,Cc1cc(C(=O)NNS(=O)(=O)c2ccccc2C(F)(F)F)nn1C(C)(C)C,2.36% (inactive)
5,COC(=O)c1ccc(CN(c2ccccc2OC)S(=O)(=O)c2cccs2)o1,12.4% (inactive)
6,O=C(CN1CCOCC1)Nc1cccc([N+](=O)[O-])c1,-3.87% (inactive)
7,Cc1ccc(CNC(=O)CCCNC(=O)c2ccc(Cl)cc2)n1C,-1.01% (inactive)
8,CCNC(=S)NNC(=O)Cc1ccccc1,94.9% (active)
9,Cc1ccnc(NC(=O)c2ccco2)n1,63.2% (active)
10,O=C(Cn1cc2c(n1)CCCCC2)NCCN1CCOCC1,-8.14% (inactive)
11,Cc1nn(CC(=O)Nc2ccc(C#N)cc2)c(C)c1[N+](=O)[O-],56.9% (active)
12,Cc1cc(N2CCCC2=O)cc(C)c1S(N)(=O)=O,14.9% (inactive)
13,CC1(C(=O)NCCc2c[nH]c3ccccc23)C=CC2(CCCCC2)N1C(=O)c1ccccc1 (stereo not given),52.7% (active)
14,COC(=O)N/N=C/c1cn(CCCOc2ccc(C)cc2)c2ccccc12,1.98% (inactive)
15,CCOC(=O)c1ccc(N2C(=O)CC(N3CCN(C(=O)c4ccccc4)CC3)C2=O)cc1 (stereo not given),2.59% (inactive)
16,O=C(CSc1ncnc2sccc12)NC1CCS(=O)(=O)C1 (stereo not given),6.26% (inactive)
17,O=C(NCc1nnc(SCC(=O)N2CCC(Cc3ccccc3)CC2)o1)c1ccco1,-6.21% (inactive)
18,O=C(CCNC(=O)c1ccccc1Cl)NN=Cc1ccco1,4.92% (inactive)
19,COc1ccccc1CNC(=O)Cn1cc2c(n1)CCCC2,-20.9% (inactive)
20,O=C(c1cc2ccccc2o1)N1CCN(S(=O)(=O)c2ccc(Cl)s2)CC1,2.54% (inactive)
21,N#CCC(=O)NC1CCC(CC2CCC(NC(=O)CC#N)CC2)CC1 (stereo not given),-12% (inactive)
22,CSCc1cc(N(C)C)nc(SCc2ccc(Cl)cc2Cl)n1,-0.25% (inactive)
23,Cn1c(=O)c2c(nc(N/N=C/c3cccs3)n2Cc2ccc(Br)cc2)n(C)c1=O,7.63% (inactive)

row,Structure (SMILES),inhibition
1,Cc1cc2cc3c(N)[nH]nc3nc2cc1C,10.6% (inactive)
2,CC(=O)N1CCOc2ccc(S(=O)(=O)N3CCC(C(=O)Nc4ccccc4F)CC3)cc21,47.6% (inactive)
3,COCCNC(=O)Cn1cc2c(n1)CCCCC2,54.5% (active)
4,Nc1nnnn1/N=C/c1cccc(Br)c1,0.88% (inactive)
5,Cc1ccc(OCC(=O)NNC(=S)NCc2ccccc2)cc1,-4.04% (inactive)
6,O=C(Nn1c(-c2ccccc2)nc2ccccc2c1=O)c1ccc([N+](=O)[O-])cc1,52% (active)
7,COc1ccc2c3c1O[C@H]1C[C@@H](O)C=C[C@@]31CCN(C)C2,13.3% (inactive)
8,C=CCSc1nnc2c(n1)-c1cccc3cccc-2c13,-4.2% (inactive)
9,COc1ccc(CCNC(=O)CCC(=O)NC2CCCCC2)cc1OC,4.77% (inactive)
10,N#C/C(=C/c1ccc(Cl)cc1)NC(=O)c1ccccc1,-2.66% (inactive)
11,CCn1c(C)nc2cc(C(=O)NNS(=O)(=O)c3ccc(C)cc3C)ccc21,1.05% (inactive)
12,COc1cc(OC)cc(C(=O)NCC(=O)N2CCCCCCC2)c1,2.18% (inactive)
13,Cc1c(C(=O)c2cccc([N+](=O)[O-])c2)c2ccccn2c1CCC#N,-34.5% (inactive)
14,NNC(=O)COc1ccc(C2SCCS2)cc1,54.2% (active)
15,O=C(NCCc1c[nH]c2ccccc12)c1cccc(Br)c1,2.59% (inactive)
16,COC(=O)N/N=C/c1ccc(-c2ccc(Cl)c(Cl)c2)o1,12.9% (inactive)
17,Cc1ccc(CN2CCN(Cc3ccc4ncccc4c3)CC2CCO)cc1 (stereo not given),7.01% (inactive)
18,CCN(CC)S(=O)(=O)c1ccc(OC)c(NC(=O)CCc2c(C)noc2C)c1,9.08% (inactive)
19,O=C(Cn1c(NCCO)nc2ccccc21)c1ccc(Cl)cc1Cl,62.2% (active)
20,Cc1cc(C(=O)OCC(=O)Nc2ccc(F)c(F)c2)c(C)o1,49.7% (active)
21,COc1ccccc1N1CCN(c2ncnc3sc(C)c(-c4ccccc4)c23)CC1,-10.6% (inactive)
